Source: the supplement of paper PMC3334620
Over roughly 33,000 sequences, “E-score (-0.5 to 0.5)” has its median near -0.0059; the highest 2% begin near 0.26. The sample holds the highest values, similar sequences and a random draw of the others, so the mix is not that of the screen.

Target: T1, Cin5 (UniProt P40917)
T1 sequence: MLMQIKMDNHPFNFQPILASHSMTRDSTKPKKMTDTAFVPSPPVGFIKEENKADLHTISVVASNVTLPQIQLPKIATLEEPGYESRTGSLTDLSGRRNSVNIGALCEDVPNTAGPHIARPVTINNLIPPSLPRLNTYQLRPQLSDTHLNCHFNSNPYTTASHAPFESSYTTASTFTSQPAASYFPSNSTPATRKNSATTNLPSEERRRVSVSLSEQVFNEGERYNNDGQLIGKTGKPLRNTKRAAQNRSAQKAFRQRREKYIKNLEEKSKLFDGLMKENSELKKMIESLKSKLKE
Assay: PBM E-score (8-mer binding enrichment) (E-score (-0.5 to 0.5)); higher = stronger / more preferred TF binding
Settings: protein concentration: 100 nM; construct: GST-full length
Outline: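 PURExpress in vitro transcription/translation supplied GST-tagged yeast transcription factors, either full-length or DNA-binding domain. Applied at about 100-200 nM to universal all-10-mer Agilent arrays double-stranded by primer extension, the bound protein was detected with fluorescent anti-GST. E-scores, modified Wilcoxon-Mann-Whitney statistics, were given by the Universal PBM Analysis Suite to ungapped eight-base words pooled with their reverse complements after masliner normalisation.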

Sequence	PBM E-score
CATGGTAA	0.0768
ACGTAACC	0.262
TATATTAA	0.287
GTTGCTTA	0.338
GCACTACC	-0.00786
CTGTAAGC	0.0794
AGCATCTA	0.00891
AATATTAC	0.294
GCTTACAA	0.248
AATGGGGA	0.0144
CTGATAAC	-0.054
ATATAGTA	0.235
AGATATTA	0.168
CTCCAGGA	-0.221
ACGTCAGT	-0.12
ATGCATTC	0.163
CTATTAAA	0.00048
CCTTTGTC	-0.0179
ACACGCCT	-0.127
ATAATAAC	0.206
AACAAATG	0.0424
AATACAAC	0.236
ACCCACCC	0.323
ACGTATCA	0.156
CCCTCAGG	-0.164
ATGACGTG	0.191

Sequence	PBM E-score
ACGTCTCA	0.124
CCAATAGA	-0.01
CAACGGTA	-0.181
GATCGTAA	0.116
ATCGGAAT	0.151
CCATAAAA	0.0525
ACTATCTC	0.121
CGGTTCTC	-0.217
CTTAAGAA	0.0235
ATTATAAG	0.188
AGAATATA	0.105
CGGAATCA	0.27
GCCCACCC	0.191
GCAGATAA	0.0212
AAACAATT	0.154
AAAATCCT	-0.223
CATAATAA	0.0985
CCTCACAG	0.0094
TAATGAAA	0.203
CTCACATA	0.164
CATTATTA	0.223
GTAATCTA	0.354
ATTACCTC	0.142
ACTTAACA	0.0535
ATTTGTAA	0.326
AACCCATT	0.114

Sequence	PBM E-score
ATTAACAG	0.0268
TAGATCCA	-0.00386
ATCCTCTG	0.0169
CACGGAGG	-0.173
ACGAAGAG	-0.0165
CTTATTTA	0.164
GACTTGAC	-0.208
CAACGCCA	-0.074
GAACGTAA	0.297
ATAAGGCG	0.0483
ATGTCATC	0.142
CTACATAA	0.0697
ACATAAAA	0.22
CTGGGTTA	-0.0908
GTTACCAA	0.0591
GAAAGAAA	0.283
GAATAATA	0.291
AGGGCCCC	-0.322
AAGTATTA	0.0531
AGATTACT	0.182
AGGGCCAC	-0.194
CTTAGGTC	-0.0156
ATATGAAA	0.259
GCATAAGA	0.0468
GAGCGGGA	-0.0794
AGCTCATG	-0.0196

Sequence	PBM E-score
CCTAATAA	0.0783
AAATGATC	0.00639
ATTGTGAC	0.0953
CATACATA	0.213
CCCCGGGA	0.0124
CGCGCTGA	0.104
GTAAATCA	0.284
ATTGAGTA	0.262
GCGTAAGC	0.227
ACTGCAAC	-0.0484
AATCAAAC	0.326
AACATTAT	0.261
CCACAACG	-0.153
ATGCTATC	-0.00354
ATTATACG	0.257
CTCTTACA	0.0444
TACTTCGA	0.183
CTGGTTTC	0.0335
CTAGTAAA	0.165
ACGCAAAT	-0.0291
TGTATTAA	0.202
AGTGAGTA	0.284
AACATAAT	0.346
CTCGATTA	0.264
CATTTTAA	0.0885
ACATGTAA	0.168

Sequence	PBM E-score
CCCATCGC	0.0166
AAAATATA	0.159
AATTCCAA	0.0946
ACTAAACC	-0.0367
ACCTAGAC	-0.126
AATCATAC	0.206
AAGCTAGA	-0.0103
GATCCCCC	-0.426
CTTTTGGA	-0.0744
CGATCGCC	0.0437
TGAGACCA	-0.078
GGAAACTA	-0.105
ATCACGTC	0.186
CCATATTA	0.169
ACCATACC	-0.0386
ATTAGTTA	0.315
AGGGGGGC	-0.479
AAGGGAGT	-0.285
ATTCGTAA	0.304
CTCAACAA	0.197
GATTTCGC	0.262
GCACCACA	-0.122
ATATTGTA	0.151
AATATGAT	0.297
AATTATGT	0.304
AATATTAA	0.304

Sequence	PBM E-score
CAGTCAGC	-0.0612
AATCATCA	0.229
GGCAACCA	-0.0499
AGAGCTTG	-0.0623
CCGCGGAG	0.0845
AGAGAGCC	-0.283
CGCATCGA	0.182
CATAATGG	0.0936
AATTTAGG	0.168
ATCAGCAA	0.0322
CAACATAC	0.125
CCGCCTAA	-0.0943
AAATTAAA	0.214
CCCTGGTA	-0.196
GTCTATTA	0.0891
AGGTATTG	0.126
ACTCGCGA	0.214
CCCTATTA	-0.0143
ATTAATAA	0.336
CAAGCACG	-0.0414
CGTGATGA	-0.0266
AGCAAGCT	-0.156
ATATTATA	0.265
ACGTAAGT	0.25
AAGTATAA	0.216
ACGCAGTA	-0.15

Sequence	PBM E-score
CATAATCC	0.265
CTCGACCC	-0.157
CCGCATAA	0.283
CCTATCTC	0.0294
AGACTCCG	-0.121
GCAAAAGC	-0.0287
ACTAAAGA	-0.0785
ATGGGACA	0.0583
AATACCTC	0.0347
AAACAATA	0.287
AACTAATA	0.378
CTTACACC	-0.0748
ATAAGCGC	0.188
GCGCATAA	0.187
CAATATTA	0.275
CTTATCTA	0.276
CTTTGCCC	-0.199
GCGATTAC	0.264
GCTCTACC	-0.288
GCAATACC	0.0147
